Test results published in PubChem BioAssay (EPA / NIEHS).
Inconclusive results are not listed. The source made the active and inactive calls. Rule for the calls: active = hit-call score of the fitted dose curve at least 0.9, where 1 is the maximum; inconclusive = response in the unintended direction; inactive = score below 0.9.

What follows are compounds tested against human RAR-related Orphan Receptor gamma (RORg), RORC (gene 6097) (UniProt P51449) (assay: ATG_RORg_TRANS: Attagene TRANS-FACTORIAL HepG2 Assay for human RAR-related Orphan Receptor gamma (RORg) (AID 2283011);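 for AC50: potency for induction of reporter transcripts above DMSO so activators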).
Description: ATG_TRANS is a cell-based, multiplexed-readout assay that uses HepG2, a human liver cell line, with measurements taken at 24 hours after chemical dosing in a 24-well plate.ATG_RORg_TRANS is one of 30 assay component(s) measured or calculated from the ATG_TRANS assay. It is designed to make measurements of mRNA induction, a form of inducible reporter, as detected with fluorescence intensity signals by Reverse transcription polymerase chain reaction (RT-PCR) and Capillary electrophoresis technology.Data from the assay component ATG_RORg_TRANS was analyzed into 1 assay endpoint. This assay endpoint, ATG_RORg_TRANS, was analyzed in the positive analysis fitting direction relative to DMSO as the negative control and baseline of activity. Using a type of inducible reporter, measures of mRNA for gain-of-signal activity can be used to understand the reporter gene at the transcription factor-level as they relate to the gene RORC. Furthermore, this assay endpoint can be referred to as a primary readout, because this assay has produced multiple assay endpoints where this one serves a reporter gene function. To generalize the intended target to other relatable targets, this assay endpoint is annotated to the nuclear receptor intended target family, where the subfamily is orphan.
Human liver HepG2 cells are transiently transfected with multiple reporter transcription units (MRTUs) in 6-well plates using FuGene 6 reagent (Roche; 3 ml FuGene/1 mg DNA). The MRTU constructs are regulated by a cis-regulating element (promoter). […] A major difference between the CIS and TRANS system is that in CIS activities of endogenous TFs are measured, whereas the TRANS assay evaluates changes in activities of exogenous, chimeric NR-Gal4 proteins. […] At the end of 24 hour incubation, total RNA was isolated using TriZol reagent (Invitrogen). The isolated RNA is then reverse-transcribed using oligo(dT) primer and Mo-MLV reverse transcriptase (Invitrogen) with DNAse I (Ambion) treatment for 30 min. The one-tenth of the produced cDNA was amplified by PCR using Taq DNA polymerase (Invitrogen) and two reporter sequence-specific primers. The PCR products were fluorescently labeled by primer extension with 6-arboxyfluorescein (6-FAM) 5'-labeled reporter sequence-specific primer (2 min at 95 C, 20 s at 68 C and 10 min at 72 C) and these products were digested with 5U of HpaI (New England Biolabs) for 2h at 37 C. The fragments were purified using Qiaquick PCR columns (Qiagen), analyzed on an ABI 3130xL genetic analyzer (Applied Biosystems) with peak positions identified by using a set of X-rhodamine (ROX)-labeled MapMarker1000 molecular weight standards (BioVentures). The raw capillary electrophoresis data was processed using Attagraph software (Attagene).

Chain of human RAR-related Orphan Receptor gamma (RORg), RORC (gene 6097) (P51449 whole entry, looked up): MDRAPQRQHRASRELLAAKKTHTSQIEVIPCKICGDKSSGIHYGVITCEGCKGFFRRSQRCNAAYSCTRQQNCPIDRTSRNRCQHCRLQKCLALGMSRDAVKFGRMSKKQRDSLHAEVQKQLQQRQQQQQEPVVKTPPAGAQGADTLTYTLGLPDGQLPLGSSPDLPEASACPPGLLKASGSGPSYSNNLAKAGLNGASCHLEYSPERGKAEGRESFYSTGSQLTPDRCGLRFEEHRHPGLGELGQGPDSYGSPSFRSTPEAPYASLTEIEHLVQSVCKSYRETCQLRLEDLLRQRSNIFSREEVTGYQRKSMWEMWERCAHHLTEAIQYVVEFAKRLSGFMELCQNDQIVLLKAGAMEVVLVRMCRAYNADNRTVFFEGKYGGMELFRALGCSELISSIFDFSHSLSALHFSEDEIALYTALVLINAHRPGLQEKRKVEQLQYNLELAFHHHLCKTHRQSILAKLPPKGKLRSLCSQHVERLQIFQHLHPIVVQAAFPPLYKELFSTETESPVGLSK

SMILES	outcome	AC50
C=Cc1ccc(OC(C)=O)cc1	inactive	
CC/C=C\C/C=C\C/C=C\CCCCCCCC(=O)OC	inactive	
CN(C)c1ccc2nc3ccc(=[N+](C)C)cc-3sc2c1	inactive	
COc1nccnc1CC(C)C	inactive	
CC=C(C)C(C)=O	inactive	
CC(CC(C)C)=NO	inactive	
Cc1cc(C)c(C=O)c(C)c1	inactive	
Cc1ccccc1CCO	inactive	
C[Si]1(C)O[Si](C)(C)O[Si](C)(C)O[Si](C)(C)O[Si](C)(C)O1	inactive	
CC(=O)/C=C/C1C(C)=CCCC1(C)C (stereo not given)	inactive	
O=C1CCCN1C1CCCCC1	inactive	
CCCCCCCCCCCC(=O)N(C)CC(=O)O	inactive	
CC(C)c1cccc(C(C)C)c1N	inactive	
Cc1ccc([N+](=O)[O-])cc1N		25.7 µM (active)
Nc1ncnc2nc[nH]c12	inactive	
CCCCC(=O)O	inactive	
O=c1c(O)c(-c2ccc(O)cc2O)oc2cc(O)cc(O)c12	inactive	
CCC(C)C(=O)OC (stereo not given)	inactive	
CC(C)=NNC(N)=S	inactive	
CC(C)(C)N	inactive	

SMILES	outcome	AC50
CC=C(C)C=CC=C(C)C	inactive	
CCC1COC(=O)O1 (stereo not given)	inactive	
C=CCCCCCCCCOC(C)=O	inactive	
CCOC(=O)C1=NN(c2ccc(Cl)cc2Cl)C(C)(C(=O)OCC)C1 (stereo not given)	inactive	
C=CCCCCCCCCC=O	inactive	
CC12CCC(CC1)C(C)(C)O2	inactive	
Nc1ccc(O)c([N+](=O)[O-])c1	inactive	
CCCCC(CC)COS(=O)(=O)O (stereo not given)	inactive	
CCCCCCCCCCCC(C)=O	inactive	
O=C(Cl)c1c(Cl)c(Cl)c(C(=O)Cl)c(Cl)c1Cl	inactive	
CC(=O)CCC1=C(C)CCCC1(C)C	inactive	
C=CC(=O)OCC(C)OCC(C)OCC(C)OC(=O)C=C (stereo not given)	inactive	
CC1=CC(C)C(C=O)CC1 (stereo not given)	inactive	
CC(C)(O)Cc1ccccc1	inactive	
CCC(=O)C1CC(C(C)C)CC=C1C (stereo not given)	inactive	
CC(=O)c1ccc(S(=O)(=O)NC(=O)NC2CCCCC2)cc1	inactive	
CCOC(=O)/C=C\C(=O)OCC	inactive	
CCOC(=O)c1ccccc1C	inactive	
COc1ccc(C(=O)/C(Br)=C\C(=O)O)cc1	inactive	
Cc1cc(=O)[nH]c(=O)[nH]1	inactive	
